# Measured values from PubChem BioAssay AID526 (National Center for Advancing Translational Sciences (NCATS), 2006).
# The campaign covered roughly 67,000 compounds. Fewer than 10 were called active. A selection follows. Values without a mark were called inactive. The call rests on the fitted dose curve; in most records, active means well fitted activation curve with a large enough effect (not every such curve was filed as active); inconclusive means small, poorly fitted or top-dose-only effect, or another doubt; inactive means no such curve, though single readings can be large or run the other way.
# Assay: Ubiquitin-GFP Assay
# Conditions: Ubiquitin-GFP reporter cells, proteasome inhibition, GFP fluorescence, untreated = 0%, 10 µM MG-132 = 100%; series mostly up to 45.9 µM
# Text: NIH Chemical Genomics Center [NCGC]
# NIH Molecular Libraries Screening Centers Network [MLSCN]
# The ubiquitin-proteasome pathway is present within all eukaryotic cells and plays roles in normal cellular functions and disease-related dysfunction. Proteins are tagged with a poly-ubiquitin chain that targets them for the proteasome, a multimeric protease, that degrades the protein into peptides and free ubiquitin. The proteasome has a key role in regulating cell cycle and growth and is known to control the levels of cyclins and CDK inhibitors as well as tumor suppressor proteins. Additionally, the activation of NF- B is controlled by ubiquitin-labeling and degradation of the inhibitory protein I B . […] With this in mind, proteasome inhibitors such as MG-132 and PS-341 have been used to inhibit tumor cell growth.
# A cellular assay for ubiquitin-proteasome function was used to find chemical probes of this pathway. The assay used an ubiquitin-GFP construct expressed in U2OS cells (BioImage). Under basal conditions little GFP can be detected as it is degraded by the proteasome. However, treatment of the cells with a proteasome inhibitor such as MG-132 results in a rise in GFP levels that can be detected in as little as four hours. We used the Acumen-Explorer laser plate cytometer having a 488 nm laser as an excitation light source to detect the GFP. Compounds were screened in 1536-well plates using qHTS with a concentration-titration series range that varied from 46 uM to 2.9 nM.
# NCGC Assay Protocol Summary:
# Cells (U20S ps 2042) expressing ubiquitin (G76V-GFP) were maintained in DMEM with Glutamax-1 and high glucose, 10% FBS, 1% (v/v) penicillin-streptomycin, 0.5 mg/mL Geneticin (G418). The cells were seeded in 1536-well plates using a solenoid-based dispenser at 700 cells/5ul in DMEM medium with Glutamax-1 and high glucose containing 0.5% FBS, w/o phenol red, 25 mM HEPES. The plates were incubated at 37 °C/5% CO2 overnight. Then 23 nl of MG-132 in DMSO was added to the control wells at a final concentration of 10 uM. Next, 23 nL of library compounds in DMSO were added to the sample wells. The plates were incubated for 4 hrs at 37 °C/5% CO2. Following this incubation the plates were read on the Acumen using a cell object definition of 15 to 100 um in width and depth and a window of Total Intensity of between 77,200 and 2,720,000 FLU to enumerate GFP-expressing cells.
# The %Activity was determined from the basal and MG-132 treated control wells. %Activity was determined by normalizing to the difference in signal between basal cells (0% Activity) and cells incubated with 10 uM of the proteasome inhibitor MG-132 (100% Activity). Concentration-response curves were fitted to the signals arising from the GFP fluorescence.
# Assay Protocol Summary Table
# Sequence Parameter Value Description
# 2. Time O/N 37C incubation
# 4. Compound 23 nL Libraries (46 uM to 2.9 nM)
# 5. Time 4 hr 37C incubation
# 6. Detector Acumen Total Intensity, GFP fluorescence (488 ex/515 em)
# Keywords: NIH Roadmap, MLSCN, MLI, MLSMR, BioImage, proteasome, ubiquitin-GFP, qHTS, NCGC
row,Structure (SMILES),activation (GFP accumulation)
1,CN(C)CCSS(=O)(=O)O,9.1% [at 9.17 µM]
2,CCCn1c(C)nc2c(NCCCCN(CC)CC)nc(C)nc21,inactive
3,CCOC(=O)N1CCN(C(=O)Cc2ccc(-n3c(=S)[nH]c4ccccc4c3=O)cc2)CC1,inactive
4,CCN(CC)CCCCn1c(-c2ccccc2)nc2c(N3CCOCC3)nc(C)nc21,inactive
5,CCN(Cc1ccncc1)C(=O)c1cccc(S(=O)(=O)N2CCOCC2)c1,inactive
6,CN(C)CC/C=C1\c2ccccc2CSc2ccccc21,inactive
7,CC[C@@H]1Cc2cc(O)ccc2C2=C1c1ccc(O)cc1C[C@H]2CC,inactive
8,COc1ccc(C(=O)n2nc(-c3ccc(C)cc3)nc2N)cc1OC,inactive
9,O=C(C1CCC1)N1CCc2cc(S(=O)(=O)NCc3cccnc3)ccc21,inactive
10,CC(C)CNC(=O)c1cc(-c2ccc(Br)cc2)on1,inactive
11,CCn1c(CNC(=O)c2ccc(OC)c(OC)c2)nnc1SCC(=O)Nc1ccccc1,inactive
12,COCCNC(=O)c1snc2ccc(Cl)cc12,inactive
13,O=C(c1cc(C(F)(F)F)cc(C(F)(F)F)c1)N1CCC[C@@]2(CCN(c3ccccn3)C2)C1,inactive
14,COc1ccc(CCNC(=O)CSc2nc(C)nc3c2oc2ccccc23)cc1OC,inactive
15,Cc1nnc(SCC(=O)NCc2ccccc2)s1,inactive
16,COc1ccc2nccc(C(=O)O)c2c1,inactive
17,COC(=O)c1cc(NC(=O)CN2CCC(C(N)=O)(N3CCCCC3)CC2)cc(C(=O)OC)c1,inactive
18,COc1ccc(N(Cc2cc3cc(OC)ccc3[nH]c2=O)S(C)(=O)=O)cc1,inactive
19,O=C(CN1CCOCC1)N1CCCc2c1c(=O)oc1ccc(OCc3ccccc3)cc21,inactive
20,O=C(O)/C(=C/c1c(C(=O)O)[nH]c2cc(Cl)cc(Cl)c12)c1ccccc1,inactive
21,CCCn1c(-c2ccc(F)cc2)nc2c(NC3CCN(Cc4ccccc4)C3)nc(C)nc21 (configuration not stated),inactive
22,COc1ccc(N(CC(=O)NC(C)(C)C)C(=O)c2ccco2)cc1,inactive
23,CCOC(=O)c1cnc2sccn2c1=O,inactive
24,COC(=O)Cn1c(=NC(=O)CSCC(=O)Nc2cc(C)on2)sc2ccccc21,inactive

row,Structure (SMILES),activation (GFP accumulation)
1,Cc1ccc(C)c2[nH]c(=O)c(CCNC(=O)CC(C)C)cc12,inactive
2,COc1cccc(Cn2c(=O)c(C)nc3cnc(Oc4ccccc4)nc32)c1,inactive
3,O=c1c(-c2ccc(F)cc2)nc2cnc(N3CCNCC3)nc2n1Cc1cccs1,inactive
4,Cc1ccc(SCc2cc(=O)[nH]c(N3CCCCC3)n2)cc1,inactive
5,CC(=O)Oc1ccc(C(=O)Nc2nccs2)cc1,inactive
6,CCn1c(=O)cc(SCC(=O)NCc2ccc3c(c2)OCO3)c2ccccc21,inactive
7,Oc1cc2c(cc1O)CN(C(=S)NCCc1ccc(Cl)cc1)CCC2,inactive
8,Cc1ccc(-c2c3c(=O)n(C)c(=O)n(C)c3cn2-c2ccccc2O)cc1,inactive
9,CCCCn1nnnc1NCc1cc(OC)c(OC)c(OC)c1,inactive
10,CC(N)=NCc1cccc(CN)c1,inactive
11,CN1C(=O)C[C@H](c2ccccc2)C1=O,inactive
12,Nc1nc2c(ncn2[C@H]2CC[C@@H](CO)O2)c(=O)n1C(=O)c1ccccc1,-2.15% [at 9.17 µM]
13,Cc1ccc(-n2ncc3c2ncn2nc(-c4ccco4)nc32)c(C)c1,inactive
14,CCCCC(=O)Nc1cc(C)c2c(=O)oc3ccccc3c2n1,inactive
15,Cc1ccc(NC(=O)NCC(c2cccnc2)N2CCOCC2)cc1 (configuration not stated),inactive
16,COc1cc(C2C(C#N)=C(C)NC3=C2C(=O)CC(C)(C)C3)ccc1O (configuration not stated),inactive
17,COc1ccc(N2C(=O)c3cccc4cccc(c34)C2=O)nn1,inactive
18,O=C(Nc1nsc(-c2ccccc2)n1)c1ccncc1,inactive
19,C[N+](C)(C)CCCCCNCC12CC3CC(CC(C3)C1)C2,inactive
20,CN(C)c1ccnc2sc3c(=O)n(Cc4ccccc4)cnc3c12,inactive
21,O=C(O)CN(Cc1ccco1)S(=O)(=O)c1ccccc1,inactive
22,CCOCCCNS(=O)(=O)Cc1ccccc1,inactive
23,O=C(O)[C@H](CCc1ccccn1)c1ccccc1,-6.91% [at 9.17 µM]
